Broadly, the AC50 is the concentration at which the activity in the assay is half-maximal.

Activity calls are given as the source filed them. How the source made its calls: active means hit-call score of the fitted dose curve at least 0.9, where 1 is the maximum; inactive means score below 0.9.

A short description of assay [1]: BSK_hDFCGF_SRB: Viability Assessment in the BioMAP Diversity Plus: hDFCGF Assay (AID 2283061).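 Further: cells exposed to compound for 24 h before the read.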 The settings on record: primary human foreskin fibroblasts. A digest of the protocol: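 Human foreskin fibroblasts in 96-well plates were treated 24 h. Total protein was measured by 0.1% SRB staining after 10% TCA fixation, read at 560 nm. Data were fitted bidirectionally against DMSO.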

Read-out in assay [2]: TIMP metallopeptidase inhibitor 1 (TIMP1), TIMP1 (gene 7076)
The experiment in a line: BSK_hDFCGF_TIMP1: BioMAP Diversity Plus: hDFCGF Assay for TIMP metallopeptidase inhibitor 1 (TIMP1) Biomarker Activity (AID 2283062). The settings on record: primary human foreskin fibroblasts; actives raise or lower the signal. A digest of the protocol:
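Human foreskin fibroblast primary cultures dosed for 24 h; secreted/surface TIMP-1 quantified by ELISA. Bidirectional curve fitting against DMSO baseline; cytotoxicity tracked in parallel cultures by SRB total-protein staining.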

Read-out in assay [3]: Monokine induced gamma interferon (MIG), CXCL9 (gene 4283)
The experiment in a line: BSK_hDFCGF_MIG: BioMAP Diversity Plus: hDFCGF Assay for Monokine induced gamma interferon (MIG) Biomarker Activity (AID 2283063). The settings on record: primary human foreskin fibroblasts; actives raise or lower the signal. A digest of the protocol: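 MIG/CXCL9 measured by ELISA 24 h after dosing primary human skin fibroblasts. Activity fitted in both directions against DMSO controls. Cytotoxicity was checked in parallel cultures by SRB staining read at 560 nm.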

Read-out in assay [4]: Matrix Metallopeptidase 1 (MMP1), MMP1 (gene 4312)
The experiment in a line: BSK_hDFCGF_MMP1: BioMAP Diversity Plus: hDFCGF Assay for Matrix Metallopeptidase 1 (MMP1) Biomarker Activity (AID 2283064). The settings on record: primary human foreskin fibroblasts; actives raise or lower the signal. A digest of the protocol: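 ELISA read-out of MMP1 from human foreskin fibroblasts (primary skin cells), 24 h post-dose. Gain or loss of signal was fitted bidirectionally versus DMSO negative control; cytotoxicity was checked by SRB in parallel cultures.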

Read-out in assay [5]: Plasminogen activator inhibitor-1 (PAI1), SERPINE1 (gene 5054)
Nature of the assay: BSK_hDFCGF_PAI1: BioMAP Diversity Plus: hDFCGF Assay for Plasminogen activator inhibitor-1 (PAI1) Biomarker Activity (AID 2283066). The settings on record: primary human foreskin fibroblasts; actives raise or lower the signal. A digest of the protocol:
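PAI-1 levels in human dermal foreskin fibroblasts were quantified by ELISA 24 h after dosing, with gain or loss analysed against DMSO. Overt cytotoxicity was checked by sulforhodamine B total-protein staining in parallel cultures.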

Read-out in assay [6]: Intercellular Adhesion Molecule 1 (ICAM1), ICAM1 (gene 3383)
Nature of the assay: BSK_KF3CT_ICAM1: BioMAP Diversity Plus: KF3CT Assay for Intercellular Adhesion Molecule 1 (ICAM1) Biomarker Activity (AID 2283067). The note with it: primary human keratinocytes with fibroblasts; actives raise or lower the signal. A digest of the protocol: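 Human keratinocyte–foreskin fibroblast co-culture was treated for 24 h. Cell-surface ICAM-1 was quantified by ELISA, fitted bidirectionally relative to DMSO. Cytotoxicity was checked in parallel cultures by SRB total-protein staining.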

Read-out in assay [7]: Interferon-gamma inducible Protein 10 (IP10), CXCL10 (gene 3627)
Nature of the assay: BSK_KF3CT_IP10: BioMAP Diversity Plus: KF3CT Assay for Interferon-gamma inducible Protein 10 (IP10) Biomarker Activity (AID 2283068). The settings on record: primary human keratinocytes with fibroblasts; actives raise or lower the signal. A digest of the protocol: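 KF3CT co-culture (keratinocytes + foreskin fibroblasts), 24 h compound, IP-10 by ELISA; bidirectional fit vs DMSO baseline.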

Read-out in assay [8]: Interleukin-1 alpha (IL1a), IL1A (gene 3552)
The experiment in a line: BSK_KF3CT_IL1a: BioMAP Diversity Plus: KF3CT Assay for Interleukin-1 alpha (IL1a) Biomarker Activity (AID 2283070). The settings on record: primary human keratinocytes with fibroblasts; actives raise or lower the signal. The essentials:
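Primary skin co-culture (keratinocytes, foreskin fibroblasts), 24 h exposure; ELISA for IL-1a; bidirectional curve fit vs DMSO.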

Read-out in assay [9]: C-C motif chemokine 2 (Homo sapiens) (UniProt P13500)
The experiment in a line: BSK_KF3CT_MCP1: BioMAP Diversity Plus: KF3CT Assay for Monocyte Chemoattractant Protein 1 (MCP1/CCL2) Biomarker Activity (AID 2283073). The settings on record: primary human keratinocytes with fibroblasts; actives raise or lower the signal. A digest of the protocol: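 Human keratinocyte–foreskin fibroblast co-culture; MCP-1 measured by ELISA 24 h after dosing. Bidirectional fit vs DMSO; cytotoxicity tracked by SRB total protein in parallel cultures.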

Read-out in assay [10]: Matrix Metallopeptidase 9 (MMP9), MMP9 (gene 4318)
The experiment in a line: BSK_KF3CT_MMP9: BioMAP Diversity Plus: KF3CT Assay for Matrix Metallopeptidase 9 (MMP9) Biomarker Activity (AID 2283074).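 On AC50: MMP9 protein level quantified by ELISA in the co-culture.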 The settings on record: primary human keratinocytes with fibroblasts; actives raise or lower the signal. A digest of the protocol: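 ELISA read-out of MMP-9 at 24 h post-dosing in a co-culture of human skin keratinocytes and foreskin fibroblasts. Gain or loss of signal was fitted in both directions against DMSO.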

Read-out in assay [11]: urokinase plasminogen activator (uPA), PLAU (gene 5328)
Nature of the assay: BSK_KF3CT_uPA: BioMAP Diversity Plus: KF3CT Assay for urokinase plasminogen activator (uPA) Biomarker Activity (AID 2283075). The note with it: primary human keratinocytes with fibroblasts; actives raise or lower the signal. The essentials: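 Skin co-culture (keratinocytes + foreskin fibroblasts), human primary; 24 h post-dose; uPA by ELISA; gain/loss fit vs DMSO baseline.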

Read-out in assay [12]: E-selectin (Homo sapiens) (UniProt P16581)
Nature of the assay: BSK_LPS_Eselectin: BioMAP Diversity Plus: LPS Assay for Eselectin Biomarker Activity (AID 2283077). The note with it: primary human HUVEC with PBMC; actives raise or lower the signal. The essentials: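 Human umbilical vein endothelial cells co-cultured with PBMC under LPS stimulation; cell-surface E-selectin measured by ELISA 24 h after dosing. Change in either direction versus DMSO, with SRB total-protein staining in parallel cultures for cytotoxicity.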

Read-out in assay [13]: Interleukin-8 (IL8), CXCL8 (gene 3576)
Nature of the assay: BSK_LPS_IL8: BioMAP Diversity Plus: LPS Assay for Interleukin-8 (IL8) Biomarker Activity (AID 2283078). The note with it: primary human HUVEC with PBMC; actives raise or lower the signal. The essentials:
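Human umbilical vein endothelial cells co-cultured with PBMC, LPS-stimulated, exposed to compound for 24 h. IL-8 quantified by ELISA; fitted in both directions against DMSO, with SRB total-protein staining of parallel cultures for cytotoxicity.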

The nature of assay [14]: BSK_LPS_SRB: Viability Assessment in the BioMAP Diversity Plus: LPS Assay (AID 2283079).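 Further: total protein by sulforhodamine B absorbance as a cytotoxicity measure; measured one day after compound addition.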 The note with it: primary human HUVEC with PBMC. A digest of the protocol:
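Co-culture of human umbilical vein endothelial cells and PBMC, read 24 h after dosing. Total protein by 0.1% SRB staining after 10% TCA fixation, absorbance at 560 nm; bidirectional fit against DMSO.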

Read-out in assay [15]: Interleukin-1 alpha (IL1a), IL1A (gene 3552)
Nature of the assay: BSK_LPS_IL1a: BioMAP Diversity Plus: LPS Assay for Interleukin-1 alpha (IL1a) Biomarker Activity (AID 2283080). The settings on record: primary human HUVEC with PBMC; actives raise or lower the signal. A digest of the protocol:
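Human umbilical vein endothelial cells co-cultured with PBMC and stimulated with LPS; IL-1a measured by ELISA 24 h after dosing. Bidirectional fitting against DMSO; cytotoxicity checked by SRB staining in parallel cultures.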

Assay [16] is described as follows: BSK_KF3CT_SRB: Viability Assessment in the BioMAP Diversity Plus: KF3CT Assay (AID 2283069).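 Further: read 24 h after compound addition.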 The note with it: primary human keratinocytes with fibroblasts. The essentials:
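SRB read-out at 560 nm (0.1% stain, TCA-fixed cells) gauges overt cytotoxicity in a human skin keratinocyte–fibroblast co-culture 24 h post-dosing. Signal change was fitted bidirectionally relative to DMSO control.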

Read-out in assay [17]: TIMP metallopeptidase inhibitor 2 (TIMP2), TIMP2 (gene 7077)
Nature of the assay: BSK_KF3CT_TIMP2: BioMAP Diversity Plus: KF3CT Assay for TIMP metallopeptidase inhibitor 2 (TIMP2) Biomarker Activity (AID 2283071). The note with it: primary human keratinocytes with fibroblasts; actives raise or lower the signal. The essentials: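 TIMP-2 measured by ELISA at 24 h in human keratinocyte/fibroblast primary co-cultures exposed to chemicals. Both increases and decreases were fitted against DMSO. Parallel cultures were stained with SRB for total protein as an overt-cytotoxicity check.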

Read-out in assay [18]: Transforming growth factor beta 1 (TGFb1), TGFB1 (gene 7040)
Nature of the assay: BSK_KF3CT_TGFb1: BioMAP Diversity Plus: KF3CT Assay for Transforming growth factor beta 1 (TGFb1) Biomarker Activity (AID 2283072). The settings on record: primary human keratinocytes with fibroblasts; actives raise or lower the signal. A digest of the protocol:
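ELISA quantifies TGF-b1 at 24 h post-dose in a primary human skin co-culture of keratinocytes and fibroblasts, with gain or loss judged against DMSO. Parallel SRB total-protein staining flags overt cytotoxicity.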

Read-out in the next assay: CD40, CD40 (gene 958)
The experiment in a line: BSK_LPS_CD40: BioMAP Diversity Plus: LPS Assay for CD40 Biomarker Activity (AID 2283076). The settings on record: primary human HUVEC with PBMC; actives raise or lower the signal. The essentials: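 HUVEC plus PBMC co-culture stimulated with LPS; CD40 quantified by ELISA 24 h after compound dosing. Fitting was bidirectional relative to DMSO. SRB staining of parallel cultures flagged overt cytotoxicity.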

Chain of E-selectin (Homo sapiens) (P16581 whole entry, looked up): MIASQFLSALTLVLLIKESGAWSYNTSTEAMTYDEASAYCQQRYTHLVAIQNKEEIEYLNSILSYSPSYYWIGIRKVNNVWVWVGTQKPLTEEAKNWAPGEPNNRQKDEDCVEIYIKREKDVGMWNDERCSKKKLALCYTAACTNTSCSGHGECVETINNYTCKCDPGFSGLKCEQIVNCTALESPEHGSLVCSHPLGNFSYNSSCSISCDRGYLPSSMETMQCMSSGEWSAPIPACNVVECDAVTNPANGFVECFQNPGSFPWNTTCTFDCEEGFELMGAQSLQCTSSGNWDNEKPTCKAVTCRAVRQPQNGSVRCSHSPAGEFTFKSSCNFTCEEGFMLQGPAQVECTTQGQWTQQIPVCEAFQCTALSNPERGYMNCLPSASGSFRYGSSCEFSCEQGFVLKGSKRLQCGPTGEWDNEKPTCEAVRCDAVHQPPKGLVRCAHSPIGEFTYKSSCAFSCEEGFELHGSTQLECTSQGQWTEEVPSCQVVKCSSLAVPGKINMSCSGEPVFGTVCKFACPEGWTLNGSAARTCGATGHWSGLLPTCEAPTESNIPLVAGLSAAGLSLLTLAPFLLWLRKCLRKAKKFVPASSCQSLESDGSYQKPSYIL

In the case of `Oc1ccc2ccccc2c1N=Nc1ccccc1`, the result in assay [1], in [2], in [3], in assay [4], in assay [6] and in assay [7] was inactive. The result in assay [8], in assay [9], in assay [11], in [12], in [13] and in [14] was inactive. Besides, the outcome in assay [15] was inactive. Also, the AC50 is 855 nM (active) in assay [5] and 3970 nM (active) in assay [10].

For `NS(=O)(=O)c1cc2c(cc1Cl)NCNS2(=O)=O`, the result in assay [1], in assay [2], in assay [3], in [4], in assay [6] and in assay [7] was inactive. The result in assay [16], in assay [8], in assay [17], in [18], in assay [9] and in assay [10] was inactive. The outcome in assay [11] was “inactive”; in the assay with CD40, CD40 (gene 958) it was “inactive”; in [12] it was “inactive”; in assay [13], “inactive”; in [14], “inactive”; in assay [15], “inactive”.

On to `CC(=O)OCCOCCOCCOC(C)=O`, for which the result in [1], in assay [2], in assay [3], in assay [4], in assay [6] and in assay [7] was inactive. In addition, the outcome in assay [8] was “inactive”; in assay [18], “inactive”; in assay [9] it was “inactive”; in assay [10], “inactive”; in assay [11] it was “inactive”; in the assay with CD40, CD40 (gene 958) it was “inactive”. In addition, the outcome in [12], in [13], in assay [14] and in assay [15] was inactive.

`CCCCOC(=O)CCCCCCCCC(=O)OCCCC`: the outcome in assay [1], in assay [2], in assay [3], in [4], in assay [5] and in assay [6] was inactive. In addition, the result in [7], in [8], in assay [17], in assay [18], in [9] and in [10] was inactive. In addition, the result in assay [11], in [12], in [13], in assay [14] and in assay [15] was inactive.

Values taken from PubChem BioAssay (EPA / NIEHS).
